Assay [1] in a line: binders of probe aFSTL3 on microarray, primary screen, stem cell growth factor project, biochemical, small-molecule microarray, fluorescence 635/667 (AID 1064).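 Also: measures binding of the biotinylated anti-FSTL3 antibody to printed compounds.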 The note with it: higher = more signal.
The nature of assay [2]: binders from COS7 lysate, DM2A8 probe, primary screen, torsin A project, cell lysate, small-molecule microarray, fluorescence 635/667 (AID 1065). The following applies: higher = more signal, COS7 lysate expressing mutant human TOR1A.
Assay [3] is described as follows: binders of probe aFGF2 on microarray, primary screen, stem cell growth factor project, biochemical, small-molecule microarray, fluorescence 635/667 (AID 1067).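 Also: measures binding of biotinylated aFGF2 protein to printed compounds on slides; z-score merges feature fluorescence and signal-to-noise across triplicate slides.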 The following applies: higher = more signal.
Assay [4] is described as follows: binders of probe aFGF10 on microarray, primary screen, stem cell growth factor project, biochemical, small-molecule microarray, fluorescence 635/667 (AID 1071).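 Also: score merges 667 nm spot intensity and signal to noise from triplicate slides.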 The note with it: higher = more signal.
For assay [5], the target named is Neurogenic locus notch homolog protein 2 (Homo sapiens) (UniProt Q04721). As to the kind of experiment: Notch2 binders on small-molecule microarrays, primary screen, biochemical, small-molecule microarray, 635 nm fluorescence, stem cell growth factors (AID 1073). The following applies: Notch2 binding, higher = more signal.
Sequence of Neurogenic locus notch homolog protein 2 (Homo sapiens) (Q04721 whole entry, looked up, canonical isoform): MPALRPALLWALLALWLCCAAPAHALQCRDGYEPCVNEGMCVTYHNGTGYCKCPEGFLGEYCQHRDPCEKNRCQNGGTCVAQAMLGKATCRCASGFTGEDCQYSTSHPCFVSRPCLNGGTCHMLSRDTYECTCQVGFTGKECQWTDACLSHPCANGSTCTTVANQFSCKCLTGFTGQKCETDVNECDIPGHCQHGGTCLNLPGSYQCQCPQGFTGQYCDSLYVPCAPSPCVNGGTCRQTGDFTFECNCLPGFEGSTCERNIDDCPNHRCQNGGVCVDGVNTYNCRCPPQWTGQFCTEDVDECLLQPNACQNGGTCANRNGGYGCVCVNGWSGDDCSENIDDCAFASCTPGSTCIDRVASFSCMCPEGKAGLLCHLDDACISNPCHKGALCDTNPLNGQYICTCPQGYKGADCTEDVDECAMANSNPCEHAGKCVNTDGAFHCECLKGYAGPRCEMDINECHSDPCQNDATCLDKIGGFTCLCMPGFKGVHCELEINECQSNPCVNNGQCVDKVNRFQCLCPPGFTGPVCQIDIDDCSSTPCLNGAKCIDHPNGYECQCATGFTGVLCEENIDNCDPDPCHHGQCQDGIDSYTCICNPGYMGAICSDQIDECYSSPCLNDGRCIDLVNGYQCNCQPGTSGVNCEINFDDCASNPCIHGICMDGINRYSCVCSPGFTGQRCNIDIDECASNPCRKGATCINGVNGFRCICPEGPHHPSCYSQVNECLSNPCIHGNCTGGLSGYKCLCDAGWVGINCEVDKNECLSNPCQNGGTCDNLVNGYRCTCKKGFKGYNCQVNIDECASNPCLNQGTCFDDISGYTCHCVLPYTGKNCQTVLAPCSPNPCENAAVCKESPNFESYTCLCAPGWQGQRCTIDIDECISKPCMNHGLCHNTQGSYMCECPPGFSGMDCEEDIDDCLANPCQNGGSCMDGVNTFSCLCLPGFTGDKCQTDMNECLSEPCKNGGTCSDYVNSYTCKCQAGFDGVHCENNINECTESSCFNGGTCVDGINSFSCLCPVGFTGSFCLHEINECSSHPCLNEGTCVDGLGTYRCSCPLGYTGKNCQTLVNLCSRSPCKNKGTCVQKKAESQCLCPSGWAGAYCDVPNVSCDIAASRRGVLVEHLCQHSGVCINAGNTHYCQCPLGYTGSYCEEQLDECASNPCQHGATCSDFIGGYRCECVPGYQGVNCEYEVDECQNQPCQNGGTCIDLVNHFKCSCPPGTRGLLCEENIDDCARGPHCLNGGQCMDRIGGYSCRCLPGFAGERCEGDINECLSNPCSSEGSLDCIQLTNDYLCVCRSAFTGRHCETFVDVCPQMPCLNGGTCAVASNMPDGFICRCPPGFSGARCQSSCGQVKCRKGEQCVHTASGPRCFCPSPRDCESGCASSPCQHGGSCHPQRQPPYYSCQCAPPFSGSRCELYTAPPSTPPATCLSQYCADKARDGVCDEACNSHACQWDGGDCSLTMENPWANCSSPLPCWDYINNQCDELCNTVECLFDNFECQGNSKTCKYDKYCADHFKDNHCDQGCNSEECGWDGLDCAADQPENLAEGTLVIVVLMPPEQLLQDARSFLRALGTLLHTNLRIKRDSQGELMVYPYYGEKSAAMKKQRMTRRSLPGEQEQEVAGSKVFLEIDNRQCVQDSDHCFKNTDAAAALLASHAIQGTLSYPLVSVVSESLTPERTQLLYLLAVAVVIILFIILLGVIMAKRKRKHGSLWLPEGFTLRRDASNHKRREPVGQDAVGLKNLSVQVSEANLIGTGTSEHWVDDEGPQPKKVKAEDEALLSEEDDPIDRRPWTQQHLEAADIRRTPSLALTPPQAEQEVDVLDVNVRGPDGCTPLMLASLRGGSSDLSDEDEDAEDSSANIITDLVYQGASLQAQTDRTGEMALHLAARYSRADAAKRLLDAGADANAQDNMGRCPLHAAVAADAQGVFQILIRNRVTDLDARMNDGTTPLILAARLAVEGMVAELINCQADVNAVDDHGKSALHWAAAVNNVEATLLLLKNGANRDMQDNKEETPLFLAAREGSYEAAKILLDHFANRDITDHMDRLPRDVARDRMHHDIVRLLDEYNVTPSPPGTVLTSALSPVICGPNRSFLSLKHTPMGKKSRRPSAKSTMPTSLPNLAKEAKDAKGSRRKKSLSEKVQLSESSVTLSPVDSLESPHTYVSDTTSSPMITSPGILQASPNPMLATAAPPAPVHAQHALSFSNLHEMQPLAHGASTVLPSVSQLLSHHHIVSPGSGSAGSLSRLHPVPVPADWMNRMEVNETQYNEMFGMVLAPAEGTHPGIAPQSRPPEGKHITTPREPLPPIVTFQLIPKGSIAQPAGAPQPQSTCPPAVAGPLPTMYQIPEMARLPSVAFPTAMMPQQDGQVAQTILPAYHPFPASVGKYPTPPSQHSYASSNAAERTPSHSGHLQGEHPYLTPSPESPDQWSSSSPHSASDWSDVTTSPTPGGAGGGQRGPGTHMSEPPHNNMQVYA
The target of assay [6] is Pro-neuregulin-1, membrane-bound isoform (Homo sapiens) (UniProt Q02297). In words: NRG1 binders on small-molecule microarrays, primary screen, psychiatric disease protein project, biochemical, small-molecule microarray, fluorescence 635/667 (AID 1075).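 Also: score combines 667 nm spot fluorescence with signal to noise.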 The note with it: NRG1 binding, 635 nm fluorescence, higher = more signal.
For assay [7], the system named is Neuregulin-1 EGF-like domain. As to the kind of experiment: binders of neuregulin-1 EGF-like domain, primary screen, biochemical, small-molecule microarray, 635 nm fluorescence (AID 1081).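 Also: binding of the protein to compounds printed on small-molecule microarray slides.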 The note with it: small-molecule microarray binding, higher = more signal.
A short description of assay [8]: FRG1 promoter luciferase signal modulators, primary screen, FRG1 inhibition for FSHD, cell-based, C2C12 myotubes, firefly/Renilla luciferase, luminescence (AID 1084). The note with it: higher = more signal, called active from +8 up or from −8 down.
The nature of assay [9]: binders of probe aFST on microarray, primary screen, stem cell growth factor project, biochemical, small-molecule microarray, fluorescence 635/667 (AID 1086).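 Also: score merges 667 nm fluorescence with signal-to-noise of each printed compound spot.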 The following applies: higher = more signal.
Assay [10] is described as follows: binders of probe aHhip on microarray, primary screen, stem cell growth factor project, biochemical, small-molecule microarray, fluorescence 635/667 (AID 1087).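 Also: score merges spot fluorescence at 667nm with spot signal to noise ratio.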 The following applies: higher = more signal.
Assay [11] has as its system PRMT1 (protein arginine N-methyltransferase 1). In words: PRMT1 binders on small-molecule microarrays, primary screen, biochemical, small-molecule microarray, 635 nm fluorescence (AID 1088).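 Also: binding of Prmt1 protein to compounds spotted on small-molecule microarray slides.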 The note with it: small-molecule microarray binding, higher = more signal.
Assay [12] can be described thus: yeast growth modulation, basal conditions, primary screen, YJM789 clinical isolate, OD600, 24 h (AID 1089).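 Also: growth of clinical yeast isolate S. cerevisiae YJM 789 seeded 1000 cells per well; test concentration not given here.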 The note with it: S. cerevisiae YJM789 growth, higher = more signal, called active from +8 up or from −8 down.
Assay [13] is described as follows: fission yeast growth modulation, primary screen, strain 972, OD600, 24 h, no modulator (AID 1090).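 Also: basal condition with compound alone and no growth modifier present; test concentration not given here.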 The note with it: S. pombe 972 growth, higher = more signal, called active from +8 up or from −8 down.
Assay [14] in a line: S. cerevisiae growth modulation with rapamycin, primary screen, strain BY4716, OD600, 96 h (AID 1091). Also: test concentration not given here. The note with it: higher = more signal, called active from +8 up or from −8 down.
For assay [15], the target named is Torsin-1A-interacting protein 2 (Homo sapiens) (UniProt Q8NFQ8). As to the kind of experiment: LULL1 binders on small-molecule microarray, primary screen, cell lysate, human LULL1 lysate, 635/667 nm fluorescence (AID 1092).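 Also: probe is lysate of COS7 cells overexpressing human LULL1; score merges per-feature 667 nm fluorescence with signal-to-noise.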 The following applies: hLULL1 lysate binding, 635 nm fluorescence, higher = more signal.
Assay [16] in a line: E. coli growth modulation, two-sided OD650, primary screen, E. coli filamentation project, strain DRC41, 24 h (AID 1093).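 Also: MC1000 strain lacking acrAB efflux and sulA so SOS filamentation is blocked; test concentration not given here.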 The note with it: OD650, 24 h, higher = more signal, called active from +8 up or from −8 down.
Assay [17] can be described thus: small-molecule microarray binders of probe aLefty2, primary screen, biochemical, biotinylated probe, 635/667 nm fluorescence (AID 1094).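 Also: score merges spot fluorescence near 667 nm with spot signal-to-noise ratio.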 The note with it: higher = more signal.
Assay [18] deals with Noggin (protein binding on small-molecule microarray). As to the kind of experiment: Noggin binders on small-molecule microarray, primary screen, biochemical, 635/667 nm fluorescence (AID 1095).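 Also: score merges 667 nm feature fluorescence with signal to noise over triplicate slides.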 The note with it: 635 nm fluorescence, higher = more signal.
The target in assay [19] is Neurogenic locus notch homolog protein 3 (Homo sapiens) (UniProt Q9UM47). As to the kind of experiment: NOTCH3 binders on small-molecule microarray, primary screen, biochemical, 635/667 nm fluorescence (AID 1096). The note with it: NOTCH3 binding, 635 nm fluorescence, higher = more signal.
Sequence of Neurogenic locus notch homolog protein 3 (Homo sapiens) (Q9UM47 whole entry, looked up): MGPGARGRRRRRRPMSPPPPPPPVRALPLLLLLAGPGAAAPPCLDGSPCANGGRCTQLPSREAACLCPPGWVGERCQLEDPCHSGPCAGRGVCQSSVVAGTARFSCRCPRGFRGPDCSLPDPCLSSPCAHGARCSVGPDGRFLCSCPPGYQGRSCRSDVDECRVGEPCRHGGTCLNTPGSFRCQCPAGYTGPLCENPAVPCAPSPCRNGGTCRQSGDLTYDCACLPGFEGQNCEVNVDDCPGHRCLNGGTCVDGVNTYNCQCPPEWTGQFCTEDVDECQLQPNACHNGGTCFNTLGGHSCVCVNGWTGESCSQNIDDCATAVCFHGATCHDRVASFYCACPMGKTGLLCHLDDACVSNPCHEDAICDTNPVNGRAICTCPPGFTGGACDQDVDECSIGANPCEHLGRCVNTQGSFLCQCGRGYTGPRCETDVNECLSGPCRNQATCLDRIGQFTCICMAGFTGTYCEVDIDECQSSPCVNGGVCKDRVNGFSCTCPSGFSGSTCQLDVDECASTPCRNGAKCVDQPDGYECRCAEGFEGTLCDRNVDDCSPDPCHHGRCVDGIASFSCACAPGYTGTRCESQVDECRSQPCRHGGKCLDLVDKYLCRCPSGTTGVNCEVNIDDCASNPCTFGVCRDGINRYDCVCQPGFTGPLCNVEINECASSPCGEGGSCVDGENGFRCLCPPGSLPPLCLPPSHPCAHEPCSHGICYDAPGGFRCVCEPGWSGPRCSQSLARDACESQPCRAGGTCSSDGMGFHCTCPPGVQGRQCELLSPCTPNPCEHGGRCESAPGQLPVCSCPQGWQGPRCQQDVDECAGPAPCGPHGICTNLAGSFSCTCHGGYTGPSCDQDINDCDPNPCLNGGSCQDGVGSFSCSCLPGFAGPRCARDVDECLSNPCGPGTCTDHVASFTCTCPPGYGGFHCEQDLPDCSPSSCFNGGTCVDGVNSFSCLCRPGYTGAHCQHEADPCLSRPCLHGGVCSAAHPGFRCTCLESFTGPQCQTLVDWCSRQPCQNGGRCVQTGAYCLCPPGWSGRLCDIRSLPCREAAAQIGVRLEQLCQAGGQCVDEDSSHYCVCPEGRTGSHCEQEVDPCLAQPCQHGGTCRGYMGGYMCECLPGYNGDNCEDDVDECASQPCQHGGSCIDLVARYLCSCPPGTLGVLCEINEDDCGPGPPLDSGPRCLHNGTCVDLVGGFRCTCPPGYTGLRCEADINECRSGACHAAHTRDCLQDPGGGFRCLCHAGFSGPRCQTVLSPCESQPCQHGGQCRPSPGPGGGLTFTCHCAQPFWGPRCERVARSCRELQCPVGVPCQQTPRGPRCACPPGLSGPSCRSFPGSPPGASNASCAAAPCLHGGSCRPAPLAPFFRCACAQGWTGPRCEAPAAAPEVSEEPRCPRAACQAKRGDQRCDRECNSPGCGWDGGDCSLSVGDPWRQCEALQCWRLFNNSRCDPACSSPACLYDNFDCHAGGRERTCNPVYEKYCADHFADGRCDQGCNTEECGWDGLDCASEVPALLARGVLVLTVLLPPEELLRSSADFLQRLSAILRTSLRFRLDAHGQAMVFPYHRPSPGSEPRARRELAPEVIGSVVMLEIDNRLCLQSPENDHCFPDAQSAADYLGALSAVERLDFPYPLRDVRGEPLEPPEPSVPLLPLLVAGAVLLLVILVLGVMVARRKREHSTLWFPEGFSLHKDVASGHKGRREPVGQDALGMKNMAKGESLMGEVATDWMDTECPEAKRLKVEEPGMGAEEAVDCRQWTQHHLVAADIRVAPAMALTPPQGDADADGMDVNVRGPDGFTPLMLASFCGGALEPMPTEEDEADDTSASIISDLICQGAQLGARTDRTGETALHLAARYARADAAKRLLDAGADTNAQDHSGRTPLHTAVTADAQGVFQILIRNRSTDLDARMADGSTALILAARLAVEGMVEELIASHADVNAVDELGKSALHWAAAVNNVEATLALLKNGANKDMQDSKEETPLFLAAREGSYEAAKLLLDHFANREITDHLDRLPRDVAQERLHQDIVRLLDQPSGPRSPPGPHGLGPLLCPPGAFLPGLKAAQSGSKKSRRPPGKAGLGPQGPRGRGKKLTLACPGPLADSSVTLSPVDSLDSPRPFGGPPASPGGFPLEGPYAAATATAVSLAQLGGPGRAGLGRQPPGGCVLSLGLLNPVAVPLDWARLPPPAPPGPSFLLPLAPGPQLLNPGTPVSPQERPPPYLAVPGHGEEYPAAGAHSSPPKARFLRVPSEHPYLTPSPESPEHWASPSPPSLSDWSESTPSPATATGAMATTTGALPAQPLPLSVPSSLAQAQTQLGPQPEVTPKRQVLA
The nature of assay [20]: small-molecule microarray binders of probe aEGFR, primary screen, biochemical, biotinylated probe, 635/667 nm fluorescence (AID 1097).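 Also: probe is a biotinylated anti-EGFR antibody binding compounds printed on slides; score combines fluorescence near 667 nm and signal to noise of each spot.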 The note with it: higher = more signal.

Activity calls are given as the source filed them.

On to `C[C@H]1C=CCC(=O)OC[C@H](C)C(=O)N2CCC[C@H]2C(=O)OC1`, for which the composite z-score is -0.815 in assay [1]; 2.27 in assay [2]; -0.291 in assay [3]; -0.517 in assay [4]; -0.594 in assay [5]; -1.01 in [6]. In addition, the composite z-score in assay [7] was 1.32; in assay [9], 0.227; in [10], 0.107; in [11] it was 1.54; in assay [15], -1.44; in assay [17] it was -0.228. The composite z-score amounted to 2.09 in assay [18], 0.373 in assay [19] and 0.177 in assay [20]. Further, the z-score in assay [8] is 0.263 (inactive); in assay [12] it was 0.94 (inactive); in [13] it was 0.499 (inactive); in assay [14], -0.0933 (inactive); in assay [16], 0.0085 (inactive).

For the molecule `COC(=O)[C@H](C)NC(=O)CCC1CC(OC(=O)NCc2ccc3c(c2)OCO3)CC2(CCCC(COC(=O)NCCC(C)C)O2)O1` (stereo not given in full), the composite z-score in assay [1] was -0.312; in assay [2], 0.255; in [3], -0.0837; in [4] it was 0.338; in assay [5], 0.821; in assay [6] it was 1.14. Besides, the composite z-score was 0.808 in assay [7]; 0.0929 in [9]; -0.318 in assay [10]; 1.55 in assay [11]; 2.28 in [15]; -0.166 in [17]. For the same molecule, the composite z-score was 0.501 in assay [18], 0.437 in [19] and -0.0858 in assay [20]. Moreover, the z-score was 1.52 (inactive) in assay [8]; -0.916 (inactive) in [12]; -0.031 (inactive) in [13]; -1.24 (inactive) in [14]; 0.861 (inactive) in assay [16].

On to `C#CCCCON=C1C[C@@H](O)[C@@H](O)[C@@H]2[C@@H]3C(=O)N(C[C@@H]4CCCO4)C(=O)[C@@H]3CC[C@@H]12`, for which the composite z-score in assay [1] was -0.499; in assay [2], 0.153; in assay [3], -0.0909; in assay [4] it was 0.691; in [5], 0.922; in assay [6], 0.404. The composite z-score in [7] is 0.275; in assay [9], -0.0371; in assay [10] it was 0.0373; in assay [11], 0.345; in assay [15], 0.379; in assay [17] it was -0.119. Moreover, the composite z-score was 0.595 in [18], 0.752 in assay [19] and -0.0436 in assay [20]. The z-score is 0.737 (inactive) in assay [8]; -0.281 (inactive) in assay [12]; 0.504 (inactive) in [13]; -0.747 (inactive) in assay [14]; 0.133 (inactive) in [16].

`O=C1[C@H]2[C@H]3[C@H](O)[C@H](O)CC(=NO[C@@H]4O[C@H](CO)[C@@H](O)[C@H](O)[C@H]4O)[C@H]3CC[C@H]2C(=O)N1C[C@@H]1CCCO1`: the composite z-score was -0.151 in [1]; 1.07 in assay [2]; -0.121 in assay [3]; 0.126 in assay [4]; 0.57 in [5]; -0.506 in [6]. Moreover, the composite z-score in [7] was -0.744; in assay [9] it was 0.045; in assay [10], -0.0994; in assay [11] it was -0.099; in assay [15], -0.162; in [17], 0.0136. Besides, the composite z-score in assay [18] was 0.379; in assay [19], 0.0492; in [20] it was -0.0578. The z-score was 0.189 (inactive) in [8]; 0.539 (inactive) in assay [12]; 0.944 (inactive) in [13]; 0.734 (inactive) in assay [14]; 0.457 (inactive) in assay [16].

Regarding `C#CCCCON=C1[C@H]2CCn3c(=O)n(Cc4cc5c(cc4Cl)OCO5)c(=O)n3[C@H]2[C@H](O)[C@@H]2O[C@H]12`, the composite z-score was -0.652 in assay [1]; 0.203 in [2]; -0.108 in assay [3]; 0.365 in assay [4]; 0.63 in assay [5]; 0.113 in assay [6]. Besides, the composite z-score in [7] is 0.107; in [9] it was 0.241; in assay [10] it was -0.0645; in assay [11], 0.0698; in assay [15] it was 0.0322; in assay [17], 0.147. The composite z-score in assay [18] was 0.508; in assay [19], 0.836; in [20] it was -0.191. For the same molecule, the z-score is -0.12 (inactive) in assay [8]; 0.842 (inactive) in assay [12]; 1.28 (inactive) in assay [13]; 1.63 (inactive) in assay [14]; 0.314 (inactive) in assay [16].

With `CC(CCC(=O)OC[C@H]1O[C@H](C#Cc2ccccc2)C=C[C@@H]1Oc1ccc(C)cc1)=NOC(C)CN1CCCCc2nc(C)c(C)cc21` (stereo not given in full), the composite z-score was -0.172 in [1]; -0.116 in [2]; -0.211 in assay [3]; -0.12 in assay [4]; -0.565 in [5]; 0.904 in assay [6]. The composite z-score in assay [7] was -0.491; in [9] it was -0.697; in [10], -0.143; in assay [11], 0.479; in [15], 0.238; in assay [17] it was -0.0454. Moreover, the composite z-score in assay [18] was -0.0193; in assay [19] it was -0.171; in assay [20], -0.18. Further, the z-score is 0.49 (inactive) in assay [8]; -0.167 (inactive) in assay [12]; -0.324 (inactive) in [13]; -0.773 (inactive) in assay [14]; 0.136 (inactive) in [16].

For the origin of these results see PubChem BioAssay.
